In PubChem BioAssay AID651994 (Sanford-Burnham Center for Chemical Genomics, 2013) one finds cytotoxicity data, which are given here for 42 compounds.

Hit rate of the full screen: of about 2,500 compounds, about 790 (32%) were called active. Only a sample is shown. Values without a mark were called inactive.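 The calls were made as follows: active = mean cytotoxicity at 5 µM above about 25% (limit read from the data); inactive = the rest.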

The experiment in a line: cytotoxicity in Sufu-KO-LIGHT cells, confirmation, cytotoxicity control for Gli-SUFU antagonist project, cell-based, ATP luminescence, single concentration (AID 651994).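 Also: cells exposed to compound overnight for roughly 16 to 18 hours; plate controls were DMSO wells with cells for no effect and medium without cells for full effect.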 The conditions noted are these: at 5 µM, active compounds read high.
As to `COc1ccc(OC)c(Cc2cnc3nc(N)nc(N)c3c2C)c1`, the cytotoxicity was 15.7%. The value for `COC(=O)c1ccccc1NC(=O)C1(S(=O)(=O)c2ccc(Cl)cc2)CC1` was -1.28%; that for `Cc1nn(C)c(Cl)c1CN1CCC(n2nccc2NC(=O)C2CCCC2)CC1` was 16.4%. To `O=C(c1cc(Cl)cc(Cl)c1)N1CCC(=O)N(C(COCc2ccccc2)Cc2ccccc2)CC1` (configuration not stated) belongs 21.8%; to `O=[N+]([O-])c1ccc(N2CCN(CC(O)COc3ccccc3)CC2)cc1` (configuration not stated), 30.6% (active); to `COc1ccc(Cc2nnc(N/N=C/c3ccccc3O)[nH]c2=O)cc1OC`, 43.8% (active). `COc1ccc(/C=N/N=C2/C(=O)Nc3ccccc32)cc1O`: the cytotoxicity is -0.38%. Take `COc1ccc2c(C)cc3nnnn3c2c1`: the cytotoxicity was 27% (active). To `Cc1onc(-c2ccccc2)c1C(=O)Nc1ccccc1C#N` belongs 7.65%; to `CC(C)Oc1ccc(/C=N/NC(=O)c2nnn(-c3nonc3N)c2CN(C)C2CCCCC2)cc1`, 9.64%; to `O=C(NCCOCc1ccc(Cl)cc1)c1ncn[nH]1`, 18.8%. To `COc1ccccc1CCNC(=O)C(=O)NCCC1CCCCN1S(=O)(=O)c1cccs1` (configuration not stated) belongs 20.7%; to `C/C(=N\NC(=O)Cc1ccc(Cl)cc1)c1ccccn1`, 38.9% (active); to `COc1ccc2nc(SCC(=O)Nc3c(C)cc(C)cc3C)[nH]c2c1`, 11.7%. To `Cc1ccc(O)c(NC(=O)COc2cc(C)ccc2C)c1` belongs -3.46%; to `Cc1c(Cl)c([N+](=O)[O-])nn1Cc1ccc(C(=O)N/N=C\c2cc(Cl)ccc2O)o1`, 29% (active); to `CC(C)Oc1ccc(CN2CCC(n3nccc3NC(=O)c3cccnc3)CC2)cc1`, 4.98%. `NS(=O)(=O)c1ccc(CCNC(=O)CCCn2c(SCC(=O)N3CCCC3)nc3ccsc3c2=O)cc1`: the cytotoxicity was -12.7%. The value for `C=CCC1(CC=C)CCCN1C(=O)c1cc(COc2ccc(-n3cncn3)cc2)on1` was 36.4% (active); that for `COc1ccc(C(=O)NC2CCCc3c2cnn3-c2cccc(C)c2C)c(OC)n1` (configuration not stated) was 26.7% (active). To `CNc1ccc(SC#N)cc1` belongs 3.32%; to `CN(c1ccc2nc3ccccc3c(=O)n2n1)C1CCCCC1`, 84.2% (active); to `O=C1/C(=C\c2cccnc2)CN(Cc2ccccc2)C/C1=C\c1cccnc1`, 10.1%. The value for `COc1cc(C(=O)OC(C)C(=O)NCC2CCCCC2)cc(NC(=O)c2ccco2)c1OC` (configuration not stated) was -2.91%; that for `COc1cccc(-n2cc(C(=O)O)c3ccccc3c2=O)c1` was 25.1% (active). For the compound `CN(C)CCN(C(=O)C1CCCCC1)c1nc2cc3c(cc2s1)OCO3`, the cytotoxicity was 20.3%. For `CCCCC(=O)NC(c1ccc(OC)c(OC)c1)c1ccc2cccnc2c1O` (configuration not stated), the cytotoxicity was 19.2%. The value for `COCCn1c(CN2CCC(Cc3ccccc3)CC2)nc2c1c(=O)n(C)c(=O)n2C` was 19.8%; that for `Cc1ccccc1C(=O)NC(=S)Nc1ccc(N2CCN(C(=O)c3ccccc3)CC2)cc1` was 32.2% (active). To `Cc1cc([N+](=O)[O-])c(-c2ccc(/C=N/n3cnnc3)o2)cc1Cl` belongs 3.83%; to `CN(C)CCSc1nc(N)c2c3c(sc2n1)COC(C)(C)C3`, 9.54%. To `Cc1cc(NC(=O)c2cccc(N3C(=O)CCC3=O)c2)no1` belongs 8.93%; to `CCCOc1ccc(Cc2c(Cl)nc(SC)nc2NC)cc1`, 31.8% (active).

In the case of `CCCc1nc(N)nc2c1C(=O)CC(C)(C)C2`, the cytotoxicity is 5.9%. Turning to `Cc1ccc(Nc2nc(N3CCOCC3)nc(N3CCOCC3)n2)cc1Cl`, the cytotoxicity is 40.8% (active). The value for `CCc1c(C)nc2cc(C)[nH]n2c1=O` was 10.3%; that for `CCOC(=O)c1cnc(-n2nc(C)cc2C)nc1NNc1cc(C)nc(-c2ccccc2)n1` was 24%. Regarding `Cc1ccc(S(=O)(=O)N(Cc2cc3ccccc3[nH]c2=O)CC2CCCO2)cc1` (configuration not stated), the cytotoxicity was 5.2%. The value for `CC1(C)CC2CC(C)(CN2c2ncnc3ccc(Br)cc23)C1` (configuration not stated) was 38.5% (active); that for `C=CCOC(=O)C1=C[C@@H](c2ccc3c(c2)OCO3)C[C@@H](OCCCCO)O1` was 2.89%. The value for `COc1ccc(NS(=O)(=O)c2ccc(N3CCN(CCO)CC3)c([N+](=O)[O-])c2)cc1` was 16.4%; that for `CC(C)c1ccc(OCC(O)CN2CCN(c3ccccn3)CC2)cc1` (configuration not stated) was 9.73%.
